# Where “and” joins values, the source holds several entries; their conditions need not be identical. Equal values may be shown once. Unmarked numbers belong to inactive results. Results filed as inconclusive are left out. A call without a number means that no potency is given here. Calls of active or inactive are those of the source. Unless noted, the call rests on the fitted dose curve; in most records, active means well fitted curve in the direction sought with a large enough effect; inconclusive means small, poorly fitted or top-dose-only effect, or another doubt; inactive means no such curve, though single readings can be large; an effect the other way counts as inactive or inconclusive.
# What was measured:
# PA-1 = assay: Primary qHTS to identify gynecologic anti-cancer compounds using libraries of approved drugs and bioactive compounds (AID 1345084); conditions: Gynecologic cancer cell panel viability, ATPlite luminescence, 48 h; series mostly up to 57.5 µM; further: nearly all actives have a fitted effect of over 55% in size; further: potency means the concentration at half of the fitted maximal effect
# Method in brief: (§1)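 48 h compound exposure at 37 C, 5% CO2; five-point qHTS. ATPlite luminescence readout of cell ATP.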
# SKOV3 = assay: as above; conditions: Gynecologic cancer cell panel viability, ATPlite luminescence, 48 h; series mostly up to 57.5 µM
# Method in brief: as §1
# Tov-21-G = assay: as above; conditions: Gynecologic cancer cell panel viability, ATPlite luminescence, 48 h; series mostly up to 57.5 µM
# Method in brief: as §1
# [1] = Drug repurposing screens with cells derived from glioblastoma tumor samples (AID 1345199); conditions: GBM patient neurospheres viability, ATP luminescence, 48 h; further: nearly all actives have a fitted effect of over 40% in size; further: potency means the concentration at half of the fitted maximal effect
# Method in brief: (§2)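 Primary testing used CD133+ neurospheres from four GBM patients, seven concentrations, 48 h exposure and ATP-based viability; confirmation added three slower-growing patient lines.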
# Tov112D = assay: Primary qHTS to identify gynecologic anti-cancer compounds using libraries of approved drugs and bioactive compounds (AID 1345084); conditions: Gynecologic cancer cell panel viability, ATPlite luminescence, 48 h; series mostly up to 57.5 µM; further: nearly all actives have a fitted effect of over 55% in size; further: potency means the concentration at half of the fitted maximal effect
# Method in brief: as §1
# astro = assay: Drug repurposing screens with cells derived from glioblastoma tumor samples (AID 1345199); conditions: viability, ATP luminescence, 48 h; series mostly up to 45.9 µM; further: nearly all actives have a fitted effect of over 40% in size; further: potency means the concentration at half of the fitted maximal effect
# Method in brief: as §2
# [2] = biological target: Nuclear receptor subfamily 1 group I member 2 (Rattus norvegicus) (UniProt Q9R1A7); assay: qHTS assay for small molecule activators of the rat pregnane X receptor (rPXR) signaling pathway (AID 651751; call rule not given here); conditions: rPXR reporter cells, luciferase (One-Glo), 24 h
# [3] = qHTS assay for small molecule activators of the human pregnane X receptor (PXR) signaling pathway (AID 720659; call rule not given here)
# [4] = at 45.9 µM (top of the series), tumour line B
# [5] = at 46.1 µM (top of the series), tumour line C
# [6] = at 45.9 µM (top of the series), tumour line D
# Nuclear receptor subfamily 1 group I member 2 (Rattus norvegicus), sequence (Q9R1A7 whole entry, looked up): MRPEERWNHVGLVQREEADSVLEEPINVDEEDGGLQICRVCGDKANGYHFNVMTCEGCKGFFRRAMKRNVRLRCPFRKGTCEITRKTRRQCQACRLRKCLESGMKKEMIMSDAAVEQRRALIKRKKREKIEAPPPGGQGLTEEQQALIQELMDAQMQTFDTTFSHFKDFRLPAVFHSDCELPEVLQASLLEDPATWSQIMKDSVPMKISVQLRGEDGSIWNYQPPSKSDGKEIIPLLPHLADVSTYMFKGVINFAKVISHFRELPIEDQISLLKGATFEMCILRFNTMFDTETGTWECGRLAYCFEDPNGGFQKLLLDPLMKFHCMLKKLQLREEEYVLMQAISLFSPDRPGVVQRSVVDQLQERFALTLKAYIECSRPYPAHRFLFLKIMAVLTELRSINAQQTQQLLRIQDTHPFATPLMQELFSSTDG
smiles,measurement,setting,value
CC(=O)Nc1ccn(C2COC(COC(=O)c3ccccc3)O2)c(=O)n1 (stereo not drawn),Potency,PA-1,inactive
same,Potency,SKOV3,inactive
same,Potency,Tov-21-G,inactive
same,"activity, negative = cell killing",[1]; [4],-21.5%
same,"activity, negative = cell killing",[1]; [5],-14.9%
O=[N+]([O-])c1ccc(O)c2ncccc12,Potency,Tov112D,28.2 µM (active)
same,Potency,astro,3.55 µM (active)
OCc1c[nH]c2ccccc12,max response,[2],0.925%
same,outcome,[3],inactive
CC(C)(C)C1CCC(CC2=C(O)c3ccccc3C(=O)C2=O)CC1 (stereo not drawn),Potency,PA-1,inactive
same,Potency,Tov-21-G,inactive
same,Potency,Tov112D,inactive
Oc1ccc(CCNCCCCCCNCCc2ccccc2)cc1O,"activity, negative = cell killing",[1]; [4],-20.6%
same,Potency,[1]; tumour line A,17.8 µM (active)
same,Potency,astro,inactive
COc1ccc(-n2nc(CCC(=O)N(C)O)cc2-c2ccc(Cl)cc2)cc1,Potency,SKOV3,31.6 µM (active)
same,Potency,Tov112D,inactive
CN1CCCN(C(c2ccccc2)c2ccc(Cl)cc2)CC1 (stereo not drawn),Potency,PA-1,inactive
same,Potency,Tov-21-G,inactive
same,Potency,Tov112D,31.6 µM (active)
same,"activity, negative = cell killing",[1]; [5],-12.3%
same,Potency,[1]; tumour line A,4.47 µM (active)
same,Potency,[1]; tumour line B,35.5 µM (active)
same,Potency,[1]; tumour line D,20 µM (active)
C[N+](C)(C)CCO,"activity, negative = cell killing",[1]; [4],-20.6% and -4.58%
same,"activity, negative = cell killing",[1]; [6],-15.3% and -5.56%
same,"activity, negative = cell killing","[1]; at 46 µM (top of the series), tumour line A",-28.3% and -25.4%
same,"activity, negative = cell killing",[1]; [5],20.9% and 13.7%
same,Potency,astro,inactive
CCCCCCCCCCCCCC[N+](C)(C)C,Potency,PA-1,11.2 µM (active)
same,Potency,Tov-21-G,5.62 µM (active)
same,Potency,Tov112D,14.1 µM (active)
same,Potency,astro,10 µM (active)
O=C1CCCc2c(O)cccc21,Potency,PA-1,inactive
same,Potency,Tov-21-G,inactive
same,Potency,Tov112D,inactive
O=C1NC(=O)/C(=C/c2ccc3c(c2)OC(F)(F)O3)S1,Potency,SKOV3,inactive
same,Potency,Tov-21-G,inactive
same,Potency,Tov112D,inactive
OCCOCCN1CCN(C(c2ccccc2)c2ccc(Cl)cc2)CC1 (stereo not drawn),Potency,PA-1,inactive
same,Potency,SKOV3,inactive
same,Potency,Tov-21-G,inactive
same,Potency,Tov112D,inactive
same,Potency,astro,inactive
same,max response,[2],-2.98%
Cc1ccc(C(=O)Oc2ccc(C(O)CNC(C)(C)C)cc2OC(=O)c2ccc(C)cc2)cc1 (stereo not drawn),Potency,PA-1,inactive
same,Potency,Tov-21-G,inactive
same,Potency,Tov112D,inactive
CCCCCC(=O)O[C@]1(C(C)=O)CC[C@H]2[C@@H]3CCC4=CC(=O)CC[C@]4(C)[C@H]3CC[C@@]21C,Potency,PA-1,inactive
same,Potency,Tov-21-G,inactive
same,Potency,Tov112D,inactive
Cc1cc(OCCOCC[N+](C)(C)Cc2ccccc2)ccc1C(C)(C)CC(C)(C)C,Potency,Tov-21-G,inactive
same,Potency,astro,15.8 µM (active)
CCN(CC)CCNC(=O)c1ccc(NS(C)(=O)=O)cc1,"activity, negative = cell killing",[1]; [4],-2.38%
same,"activity, negative = cell killing",[1]; [6],-14.7%
same,"activity, negative = cell killing",[1]; [5],-3.28%
same,Potency,astro,inactive
OCCc1ccccc1,Potency,PA-1,inactive
same,Potency,SKOV3,inactive
same,Potency,Tov-21-G,inactive
same,Potency,Tov112D,inactive
same,Potency,astro,inactive
CN1CCC(Nc2ncc3ncnc(Nc4ccc(F)c(Cl)c4)c3n2)CC1,Potency,Tov-21-G,inactive
same,Potency,Tov112D,inactive
same,Potency,astro,17.8 µM (active)
CC(C)OC(=O)c1cc2c(OCC(O)CNC(C)(C)C)cccc2[nH]1 (stereo not drawn),Potency,PA-1,inactive
same,Potency,Tov-21-G,inactive
same,Potency,Tov112D,inactive
same,"activity, negative = cell killing",[1]; [4],-15.9%
same,Potency,[1]; tumour line A,11.2 µM (active)
same,Potency,[1]; tumour line D,22.4 µM (active)
Nc1ccc2c(c1)CN1C(=O)c3ccccc3C1=N2,Potency,SKOV3,7.94 µM (active)
same,Potency,Tov-21-G,10 µM (active)

# Source: PubChem BioAssay (NCATS)
